What all share (test): yeast three-hybrid, YBZ-1, SC-Leu-His + 0.5 mM 3-AT, 4 days
What all share (details): tags: N-Gal4 AD-HA kept; label: inside an RPR1-promoter hybrid RNA with tandem MS2 sites; ssRNA

The target of assay [1] is PUM1 PUF domain R7-KQC (Homo sapiens, UniProt Q14671 828-1176, S1079K;N1080Q;E1083C). Summed up:
(§1)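 The interaction score is the log change in variant frequency from input to selection. Scores were computed in log2 with a pseudocount of 1 for absent variants, using Illumina sequencing of PCR-amplified repeat regions. The input came from four days on SC-Leu and the selection from four days on SC-Leu-His + 0.5 mM 3-AT. The cells were strain YBZ-1 (LexA–MS2 coat fusion, HIS3 reporter) co-expressing Pumilio-1 PUF domain libraries and matching RNA elements from a centromeric plasmid.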

Assay [2] addresses PUM1 PUF domain R3-VRA (Homo sapiens, UniProt Q14671 828-1176, C935V;Q939A). Summed up: as §1
Assay [3] concerns the target PUM1 PUF domain R3-SCR (Homo sapiens, UniProt Q14671 828-1176, C935S;R936C;Q939R). The method in brief:
as §1

Assay [4] has as its target PUM1 PUF domain R3-GPD (Homo sapiens, UniProt Q14671 828-1176, C935G;R936P;Q939D). Summed up: as §1
The target in assay [5] is PUM1 PUF domain R5-GHL (Homo sapiens, UniProt Q14671 828-1176, C1007G;R1008H;Q1011L). The method in brief:
as §1

Assay [6] has as its target PUM1 PUF domain R5-RFQ (Homo sapiens, UniProt Q14671 828-1176, C1007R;R1008F). The method in brief:
as §1

The target of assay [7] is PUM1 PUF domain R5-RHS (Homo sapiens, UniProt Q14671 828-1176, C1007R;R1008H;Q1011S). Summed up:
as §1

The target of assay [8] is PUM1 PUF domain R1-RTT (Homo sapiens, UniProt Q14671 828-1176, S863R;R864T;Q867T). The method in brief:
as §1

For assay [9], the target named is PUM1 PUF domain R4-NRS (Homo sapiens, UniProt Q14671 828-1176, H972R;Q975S). The method in brief:
as §1

The target in assay [10] is PUM1 PUF domain R4-MPC (Homo sapiens, UniProt Q14671 828-1176, N971M;H972P;Q975C). The method in brief:
as §1

For assay [11], the target named is PUM1 PUF domain R4-WST (Homo sapiens, UniProt Q14671 828-1176, N971W;H972S;Q975T). The method in brief: as §1
Sequence of PUM1 PUF domain R4-WST (Q14671 828-1176 N971W/H972S/Q975T): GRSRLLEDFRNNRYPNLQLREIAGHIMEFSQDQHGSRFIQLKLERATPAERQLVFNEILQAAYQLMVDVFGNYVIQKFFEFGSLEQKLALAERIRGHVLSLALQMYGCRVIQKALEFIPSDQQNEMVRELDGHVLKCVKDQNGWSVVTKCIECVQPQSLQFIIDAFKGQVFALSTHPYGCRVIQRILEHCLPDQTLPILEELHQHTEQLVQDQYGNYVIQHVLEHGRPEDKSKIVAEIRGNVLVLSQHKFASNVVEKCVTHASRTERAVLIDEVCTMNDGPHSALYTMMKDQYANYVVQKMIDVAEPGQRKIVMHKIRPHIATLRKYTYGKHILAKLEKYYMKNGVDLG
The target of assay [12] is PUM1 PUF domain R4-PFF (Homo sapiens, UniProt Q14671 828-1176, N971P;H972F;Q975F). Summed up:
as §1

Assay [13] deals with PUM1 PUF domain R4-CNV (Homo sapiens, UniProt Q14671 828-1176, N971C;H972N;Q975V). Summed up:
as §1

The target in assay [14] is PUM1 PUF domain R5-KFS (Homo sapiens, UniProt Q14671 828-1176, C1007K;R1008F;Q1011S). Summed up:
as §1

This is an account of results in paper PMC8384837, “Expanding the binding specificity for RNA recognition by a PUF domain”.

Sequence of PUM1 PUF domain R4-PFF (Q14671 828-1176 N971P/H972F/Q975F): as the sequence (Q14671 828-1176 N971W/H972S/Q975T) above, with W144P, S145F, T148F counted along it
Sequence of PUM1 PUF domain R4-CNV (Q14671 828-1176 N971C/H972N/Q975V): as the sequence (Q14671 828-1176 N971W/H972S/Q975T) above, with W144C, S145N, T148V counted along it
Sequence of PUM1 PUF domain R4-NRS (Q14671 828-1176 H972R/Q975S): as the sequence (Q14671 828-1176 N971W/H972S/Q975T) above, with W144N, S145R, T148S counted along it
Sequence of PUM1 PUF domain R4-MPC (Q14671 828-1176 N971M/H972P/Q975C): as the sequence (Q14671 828-1176 N971W/H972S/Q975T) above, with W144M, S145P, T148C counted along it
Sequence of PUM1 PUF domain R5-GHL (Q14671 828-1176 C1007G/R1008H/Q1011L): as the sequence (Q14671 828-1176 N971W/H972S/Q975T) above, with W144N, S145H, T148Q, C180G, R181H, Q184L counted along it
Sequence of PUM1 PUF domain R1-RTT (Q14671 828-1176 S863R/R864T/Q867T): as the sequence (Q14671 828-1176 N971W/H972S/Q975T) above, with S36R, R37T, Q40T, W144N, S145H, T148Q counted along it
Sequence of PUM1 PUF domain R5-RFQ (Q14671 828-1176 C1007R/R1008F): as the sequence (Q14671 828-1176 N971W/H972S/Q975T) above, with W144N, S145H, T148Q, C180R, R181F counted along it
Sequence of PUM1 PUF domain R3-VRA (Q14671 828-1176 C935V/Q939A): as the sequence (Q14671 828-1176 N971W/H972S/Q975T) above, with C108V, Q112A, W144N, S145H, T148Q counted along it
Sequence of PUM1 PUF domain R7-KQC (Q14671 828-1176 S1079K/N1080Q/E1083C): as the sequence (Q14671 828-1176 N971W/H972S/Q975T) above, with W144N, S145H, T148Q, S252K, N253Q, E256C counted along it

With “GGCUAGAACUAGUGGAUCCCCCGGCGCCCGGCGGCUCGAGCCCGGGUAAGUCUAAAUAGUCUGCAUGCCGCCGGGCGCCAUGCCUGCAGGUCGACUCUAGAAAACAUG”, in assay [1], the binding signal is 2.83 log2 enrichment (interaction score).
Regarding “GGCUAGAACUAGUGGAUCCCCCGGCGCCCGGCGGCUCGAGCCCGGGUAAGUGUAAGUAGUCUGCAUGCCGCCGGGCGCCAUGCCUGCAGGUCGACUCUAGAAAACAUG”, the binding signal in [2] was 1.39 log2 enrichment (interaction score); in [3], 3.4 log2 enrichment (interaction score).
“GGCUAGAACUAGUGGAUCCCCCGGCGCCCGGCGGCUCGAGCCCGGGUAAGUGUAAUUAGUCUGCAUGCCGCCGGGCGCCAUGCCUGCAGGUCGACUCUAGAAAACAUG”: the binding signal in assay [4] was 3.07 log2 enrichment (interaction score); in assay [3] it was 3.35 log2 enrichment (interaction score).
Regarding “GGCUAGAACUAGUGGAUCCCCCGGCGCCCGGCGGCUCGAGCCCGGGUAAGUGUGAAUAGUCUGCAUGCCGCCGGGCGCCAUGCCUGCAGGUCGACUCUAGAAAACAUG”, the binding signal in [5] was 2.8 log2 enrichment (interaction score); in [6] it was 3.05 log2 enrichment (interaction score); in assay [7] it was 3.89 log2 enrichment (interaction score).
In the case of “GGCUAGAACUAGUGGAUCCCCCGGCGCCCGGCGGCUCGAGCCCGGGUAAGUGUAAAUGGUCUGCAUGCCGCCGGGCGCCAUGCCUGCAGGUCGACUCUAGAAAACAUG”, in assay [8], the binding signal was 3.14 log2 enrichment (interaction score).
On to “GGCUAGAACUAGUGGAUCCCCCGGCGCCCGGCGGCUCGAGCCCGGGUAAGUGUAUAUAGUCUGCAUGCCGCCGGGCGCCAUGCCUGCAGGUCGACUCUAGAAAACAUG”, for which the binding signal in [9] was 2.58 log2 enrichment (interaction score); in assay [10], 3.15 log2 enrichment (interaction score); in assay [11], 2.45 log2 enrichment (interaction score); in assay [12], 7.66 log2 enrichment (interaction score); in assay [13], 3.21 log2 enrichment (interaction score).
As for “GGCUAGAACUAGUGGAUCCCCCGGCGCCCGGCGGCUCGAGCCCGGGUAAGUGUACAUAGUCUGCAUGCCGCCGGGCGCCAUGCCUGCAGGUCGACUCUAGAAAACAUG”, the binding signal in assay [12] is 3.52 log2 enrichment (interaction score); in assay [13], 2.79 log2 enrichment (interaction score).
Take “GGCUAGAACUAGUGGAUCCCCCGGCGCCCGGCGGCUCGAGCCCGGGUAAGUGUCAAUAGUCUGCAUGCCGCCGGGCGCCAUGCCUGCAGGUCGACUCUAGAAAACAUG”: the values for the binding signal in assay [7] and in assay [14] were 5.1 log2 enrichment (interaction score) and 5.16 log2 enrichment (interaction score), respectively.
